Screening data deposited in PubChem BioAssay by several laboratories.
Most compounds without a hit are left out; they make up all but 4.6% or so of the library.
SKKanGAS inh = S. pyogenes SKKanGAS growth inhibitors in kanamycin, primary screen, streptokinase expression inhibitor project, SKKanGAS strain, BacTiter-Glo luminescence; 6 h; inhibition, % at 7.5 µM; 300,000 compounds, 1.3% hits;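 active = mean replicate score, as percent of positive control median, at least 50; inconclusive = mean below 50 but one replicate at or above 50; inactive = mean and every replicate below 50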;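 note: strain carries kanamycin resistance gene driven by streptokinase promoter and grows in 40 µg/ml kanamycin; loss of luminescence reflects streptokinase promoter inhibition or plain growth inhibition; 0% = median of DMSO wells and 100% = positive control at its reference dose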
V-ATPase pH = regulators of yeast V-ATPase proton pumping, primary screen, pHLuorin cytosolic pH fluorescence | S. cerevisiae | response, % at 10 µM | 350,000 compounds, 0.37% hits; in the data active = response mostly above about 7.3%, no sharp cut-off; inactive = mostly below about 5.4%; note: actives read high
tim23-1 inh = growth inhibitors of tim23-1 mutant yeast, primary screen, luminescence, uHTS. S. cerevisiae tim23-1 growth, BacTiter-Glo luminescence, 24 h. inhibition, % at 20 µM. 330,000 compounds, 1.3% hits. AID 463212, 2010;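 active = growth inhibition of the mutant yeast at or above 50%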;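 note: temperature-sensitive mutant grown at 25 °C; plate controls were DMSO-treated mutant yeast for no effect and medium wells lacking yeast for full effect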
PfHsp90 set2 = growth inhibition of PfHsp90-expressing yeast, primary screen, antimalarial PfHsp90 inhibitor project, S. cerevisiae, BacTiter-Glo luminescence, single point, set 2. BacTiter-Glo ATP, 48 h; yeast lacking PDR1 and PDR3 efflux regulators. 310,000 compounds, 0.32% hits. inhibition, % at 9.4 µM;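 active = every replicate shows inhibition above about 80%, whatever the replicate mean, limit read from the data; inconclusive = mean inhibition reaches the set limit but some replicate falls short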;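 note: 0% = DMSO neutral controls and 100% = 20 µM radicicol positive controls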
TIM10 inh = growth inhibitors of isogenic TIM10 control yeast, primary screen, counter-screen for tim10-1 yeast inhibitor project, luminescence, uHTS; AID 463195, 2010; inhibition, % at 10 µM; S. cerevisiae TIM10 strain growth, BacTiter-Glo luminescence, 24 h; 330,000 compounds, 1.4% hits;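 active = inhibition of 40% or more at the single tested concentration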;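 note: wild-type TIM10 isogenic control strain grown at permissive 25 °C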
tim10-1 inh = growth inhibitors of tim10-1 mutant yeast, primary screen, luminescence, uHTS | inhibition, % at 20 µM | AID 463190, 2010 | S. cerevisiae tim10-1 ts strain growth, BacTiter-Glo, 24 h | 330,000 compounds, 2.2% hits;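 active = inhibition of at least 40%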;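 note: mutant grown at 25 °C; 0% = DMSO wells with yeast and 100% = wells holding no yeast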
* hit, by the source's call; ? = inconclusive; / = no result given; + = active, no number.

SMILES	SKKanGAS inh	V-ATPase pH	tim23-1 inh	PfHsp90 set2	TIM10 inh	tim10-1 inh
S=C(NNc1nc(Nc2ccccc2)nc(N2CCCCC2)n1)NC1CCCCC1	60*	-1	15	-1	14	36
CC(C)(C)c1ccc2c(c1)OC(C(=O)N/N=C\c1ccncc1)CO2 (stereo not drawn)	-20	-3	7	2	-79	-64
CCC(C)CCN1CCN=C1Nc1ccccc1 (stereo not drawn)	/	-2	-7	15	-7	-10
Cc1ccnc(NS(=O)(=O)c2ccc(NC(=O)c3cc(-c4ccc(Br)cc4)nc4ccccc34)cc2)n1	62*	2	-6	-6	11	4
COc1ccc(N2CCN(C(=O)c3cc(=O)c4cc(C)c(C)cc4o3)CC2)cc1	-7	-9	20	4	25	4
Nc1ncnc2c(C3OC(CO)C(O)C3O)c[nH]c12 (stereo not drawn)	/	-2	/	1	/	/
O=C(N/N=C/c1cccc(F)c1)c1c(O)c2ccccc2[nH]c1=O	92*	3	/	14	/	/
CCOC(=O)/C(=N\Nc1ccc(OC)cc1)c1csc(Nc2ccccc2)n1	60*	-2	37	-54	34	23
Cn1ncc2c1NC(c1ccc(F)cc1)SCC2=O (stereo not drawn)	/	0	/	/	/	/
COc1ccccc1C(=O)NNC(=O)C(=O)Nc1cccc(Cl)c1C	53*	-5	-37	-8	-38	-34
CCCC(=O)Nc1ccc(S(=O)(=O)N2CCC(c3nc4ccccc4[nH]3)CC2)cc1	6	20*	4	9	-5	-13
Cc1ccc(/C=C/C(=O)NC(=S)Nc2ccccc2C(=O)NC2CCCCC2)cc1	-10	-1	12	-18	9	7
O=C(COC(=O)c1ccc2ncsc2c1)Nc1ncc(Cl)cc1Cl	-13	3	14	9	-1	12
CCC(=O)NC(=S)Nc1cccc(NC(=O)c2ccccc2C)c1	-1	5	36	4	9	39
CCc1nnc(NC(=O)CN2CCCC(C)C2)s1 (stereo not drawn)	/	-2	12	-7	-9	9
O=C1C(Nc2ccccc2)=C(N2CCCCC2)C(=O)c2ccccc21	32	1	10	16	15	9
Nc1nc(-c2ccc(Cl)cc2)nn1C(=O)c1cccnc1	2	20*	24	10	12	0
COCCOC(=O)c1c(C)nc(SCC(=O)Nc2ccc(C)cc2)c(C#N)c1-c1ccco1	67*	1	5	22	9	5
CCC(=O)N(c1nnc(SCC(=O)c2ccc[nH]2)s1)C1CC1	/	18*	5	-10	-8	-2
Cc1ccc(-n2nnnc2SCC(=O)NC(=O)Nc2ccc3c(c2)OCCO3)cc1	50*	-3	0	-19	6	13
Cc1ccc(CNC(=O)CCc2cn(C)c3ccccc23)cc1	-2	0	16	10	-24	22
Cc1ccc(C(NC(=O)C(C)C)c2cc([N+](=O)[O-])c3cccnc3c2O)cc1 (stereo not drawn)	89*	1	28	67	15	30
COCc1cc(=O)[nH]c(Nc2nc3ccccc3o2)n1	53*	-2	0	-12	5	8
Cc1ccc(S(=O)(=O)NC(CC(=O)O)c2cccs2)cc1 (stereo not drawn)	4	9	5	-1	-3	12
CCc1ccc(N=C2NC(=O)/C(=C/c3cc(OC)c(O)c(OC)c3)S2)cc1	59*	-3	23	6	5	0
SMILES	SKKanGAS inh	V-ATPase pH	tim23-1 inh	PfHsp90 set2	TIM10 inh	tim10-1 inh
CC12CCC(C(=O)Nc3nccs3)(OC1=O)C2(C)C (stereo not drawn)	1	2	9	/	4	27
Cc1cc(NC(=O)CS(=O)(=O)c2ccc(Cl)cc2)no1	-1	5	10	4	10	-4
Nc1ccc2nc(-c3cc(Cl)c(N)c(Cl)c3)[nH]c2c1	63*	-6	-3	4	14	14
O=C(Nc1ccc2ccccc2c1)c1ccc(NS(=O)(=O)c2ccc(Br)s2)cc1	96*	0	4	-34	-9	-6
O=C(c1cnn2c(C(F)(F)F)cc(-c3ccc(F)cc3)nc12)N1CCc2ccccc2C1	62*	2	33	4	13	18
CC(C)Sc1nc2c(cnn2-c2ccc(Cl)cc2)c(=O)[nH]1	-2	1	-8	-8	12	13
COc1cc(C#Cc2c(-c3cncn3C)n(C)c3ccc(-c4ccc(OC)nc4)cc23)cc(OC)c1	/	-1	25	+	5	24
Cn1c(-c2c(N)n(CCCc3ccccc3)c3nc4ccccc4nc23)nc2ccccc21	113*	-7	/	-9	/	/
c1ccc(CN2CCN(c3nc4ccccc4c4ccccc34)CC2)cc1	76*	-4	29	0	15	28
O=C(COC(=O)Cn1cc(C(F)(F)F)ccc1=O)NCc1ccccc1	/	-4	7	/	-9	-5
CC(C)Oc1ccc(/C(O)=C2/C(=O)C(=O)N(CCN3CCNCC3)C2c2cccc([N+](=O)[O-])c2)cc1 (stereo not drawn)	3	4	-2	10	-8	2
Cc1n[nH]c(=O)c2c(NC(=O)CSc3nncs3)oc(C)c12	0	-1	-2	-14	9	0
CCN(CC)c1ccc(-c2nn3c(-c4n[nH]c5c4CCC5)nnc3s2)cc1	85*	2	8	-22	-24	-3
C/C(=N/Nc1cc(-c2ccccc2)nc(-c2ccccc2)n1)c1ccc(O)cc1	99*	4	40	4	25	0
Cc1ccc([C@H]2C(C(=O)O)=CC[C@@H](c3cccc(Cl)c3)N2S(=O)(=O)c2ccc(C)cc2)cc1	/	-2	/	-18	/	/
O=c1c2ccccc2sn1-c1cc(S(=O)(=O)N2CCOCC2)ccc1N1CCOCC1	76*	0	17	-32	7	-1
COc1ccccc1-c1cc(C(=O)NCc2ccc(F)cc2)no1	-4	0	42	2	36	39
CCSc1nnc(NC(=O)c2ccccn2)s1	68*	0	6	-18	17	32
O=C(NC(NC(=S)Nc1ccc(Cl)cc1Cl)C(Cl)(Cl)Cl)c1cccc([N+](=O)[O-])c1 (stereo not drawn)	106*	-1	6	/	2	14
C[C@H](CO)N1C[C@H](C)[C@@H](CN(C)S(=O)(=O)c2ccc(Oc3ccccc3)nc2)OCc2cn(nn2)CCCC1=O	/	5	/	/	/	/
O=[N+]([O-])c1ccc(-c2cnc(SC(c3ccccc3)c3ccccc3)[nH]2)cc1	62*	-2	0	14	5	-6
